aSyn UTR act: Activators working through SNCA 5'UTR binding (MLPCN); activity score, % (tested at 7.5 µM), hits read low; AID 1814; 300,000 compounds, 7.1% hits; alpha-synuclein 5'UTR reporter, activators screen; in the data active = activity score below about -60%
Of the large screens only hits and unclear results are named; the others gave an inactive call. Only a sample is shown.

c1ccc2oc(CCc3nc4ccccc4o3)nc2c1	aSyn UTR act -99
Nc1c(C(=O)N2CCCCC2)sc2nc3c(cc12)CCCC3	aSyn UTR act -151
CC(=O)Nc1cccc(-c2nc3ccccc3s2)c1	aSyn UTR act -133
Cc1ccc(C(=O)Nc2nc3ccccc3[nH]2)cc1	none
c1ccc(-c2nnc(N3CCOCC3)nc2-c2ccccc2)cc1	aSyn UTR act -73
Fc1ccc(C[n+]2csc3ccccc32)cc1	aSyn UTR act -109
CCOc1ccccc1-c1nn2c(Cc3ccccc3)nnc2s1	aSyn UTR act -65.8
CCOC(=O)C1CCCN(C(=O)CSCc2ccccc2)C1 (stereo unspecified)	aSyn UTR act -111.9
CCc1ccc(O)c(N=Cc2cccc(C)c2O)c1	aSyn UTR act -131
c1ccc(-c2cnnc(N3CCOCC3)n2)cc1	aSyn UTR act -110
CN(C)c1ccc(C(=O)c2ccc(O)cc2O)cc1	aSyn UTR act -114.1
CSc1ccccc1NC(=O)c1cc(C(C)C)on1	aSyn UTR act -143.3
Cc1ccc(-c2cc(C(=O)NCC3CCCO3)no2)cc1 (stereo unspecified)	aSyn UTR act -76.1
C[C@@H]1OC(Nc2ccc(N=Nc3ccccc3)cc2)[C@H](O)[C@H](O)[C@H]1O (stereo partly specified)	aSyn UTR act -88.5
C/C(=N\Nc1ccc(Cl)cc1)c1ccccn1	aSyn UTR act -138
CSc1nc2ccc(NC(=O)CSc3nnc(N)s3)cc2s1	aSyn UTR act -118.8
O=C1NC(=S)N/C1=C/C=C/c1ccccc1	aSyn UTR act -92
Cc1cc(=O)oc2cc(OCc3cc4c(cc3Cl)OCO4)ccc12	aSyn UTR act -65.6
CCCCN(C(=O)NC(=O)Nc1nc2ccc(OC)cc2s1)S(C)(=O)=O	aSyn UTR act -82.9
CCOC(=O)c1[nH]c2ccc(OC)cc2c1NC(=O)c1ccccc1C(=O)O	aSyn UTR act -65.4
Cc1nnsc1C(=O)NNc1ccc(C(C)C)cc1	aSyn UTR act -99
Cc1ccc(-n2ncc3c(SCc4cccc(C)c4)ncnc32)cc1	aSyn UTR act -90
Cc1cc2ncn(CCOc3ccccc3)c2cc1C	aSyn UTR act -168.2
Cc1cc(C(=O)CSc2nnnn2-c2ccccc2)c(C)n1-c1ccc2c(c1)OCO2	aSyn UTR act -90.9
CC1CC(c2ccccc2)=Nc2ccccc2N1 (stereo unspecified)	aSyn UTR act -100
O=C1SC(SC(=Nc2ccccc2)Nc2ccccc2)C(=O)N1c1ccccc1 (stereo unspecified)	aSyn UTR act -132
Cc1cccc(NC(=O)c2ccc(N3CCCCC3)c([N+](=O)[O-])c2)n1	aSyn UTR act -156.9
CC1(C(=O)OCC(=O)Nc2ccc3ccccc3c2)CC1(Cl)Cl (stereo unspecified)	aSyn UTR act -78.1
Cc1nc2nc(-c3cccnc3)nn2c(C)c1Cl	aSyn UTR act -74.0
COc1ccc(NC(=O)c2csc(Cc3ccccc3)n2)cc1	aSyn UTR act -110
COc1ccc(/C=C/c2nc3ccccc3n2C)cc1	none
Cc1nn2c(=O)c(NC(=O)c3ccc(Cl)cc3)cnc2s1	aSyn UTR act -65.6
Cc1ccc(NC(=O)Nc2cccs2)nc1	aSyn UTR act -168.3
Cc1cc(NCCN2CCOCC2)c2ccc3ccccc3c2n1	aSyn UTR act -132
Cc1cs/c(=N\N=C\c2cccc([N+](=O)[O-])c2)n1Cc1ccco1	aSyn UTR act -97.3
CCOc1ccc(NC(=O)c2nsc(Cl)c2Cl)cc1	aSyn UTR act -117.3
O=C(CCc1ccccc1)c1ccc2c(c1)OCCCO2	aSyn UTR act -190.0
CC1(C(=O)Nc2nc3ccccc3s2)CC1(Br)Br (stereo unspecified)	aSyn UTR act -118
CC(=O)NC1=NN(C(C)=O)C(c2ccc(C(C)C)cc2)S1 (stereo unspecified)	aSyn UTR act -77
O=c1cc(-c2cccs2)oc2ccc(Cl)cc12	aSyn UTR act -178
CC(=O)Nc1nc2cc3c(cc2s1)OCO3	aSyn UTR act -99.8
Cc1ccccc1/C=N/N1CCN(c2ccccc2)CC1	aSyn UTR act -130.7
Cc1c(C(=O)Nc2cnccn2)oc2ccccc12	aSyn UTR act -107
O=[N+]([O-])c1ccccc1N/N=C/c1cccc(O)c1O	aSyn UTR act -104
CC(C)CNC(=O)COC(=O)c1c2c(nc3ccccc13)/C(=C/c1cccs1)CC2	aSyn UTR act -110
Cc1cccc(-n2ncc3c(N4CC(C)CC(C)C4)ncnc32)c1 (stereo unspecified)	aSyn UTR act -109
Cc1cc(C)cc(NC(=O)Nc2ccc(-n3ccc(C(F)(F)F)n3)cc2)c1	aSyn UTR act -77
CC(/C=C/c1ccccc1F)=N\NC(=O)c1cccc(F)c1	aSyn UTR act -139
CC1(C)CC(=O)C2=C(C1)c1c(ccc3ccccc13)NC2c1ccco1 (stereo unspecified)	aSyn UTR act -193
N/C(=N\OC(=O)c1ccc2ccccc2c1)c1ccccc1Cl	aSyn UTR act -140
CC(C)CCNc1nc(N)c([N+](=O)[O-])c(NCC2CCCO2)n1 (stereo unspecified)	none
Cc1ccc(C(=O)NCCOc2ccc(Cl)cc2)cc1	aSyn UTR act -88
COc1ccc(Nc2ccc3c(c2)=NC2(CCCCC2)[N+]=3[O-])cc1	aSyn UTR act -87
CN(C)c1ccc(/C=C2\SC(=O)N(CCc3nnc(N)s3)C2=O)cc1	none
COc1ccc(C)c2sc(N(CCCN(C)C)C(=O)c3ccc(S(=O)(=O)N4CCc5ccccc5C4)cc3)nc12	none
O=C(CCc1ccccc1)Nc1cccnc1	aSyn UTR act -63.1
CCOC(=O)N1CCN(C(=O)c2cc(COc3cccc(C(F)(F)F)c3)on2)CC1	aSyn UTR act -92
COc1ccc(NCc2nc3ccccc3n2C)cc1	aSyn UTR act -129.5
O=C(Nc1ccc(N2CCN(C(=O)c3ccccc3F)CC2)cc1)c1cncc(Br)c1	aSyn UTR act -74
Cn1ncc([N+](=O)[O-])c1C(=O)Nc1ccc(-c2nc3ccccc3[nH]2)cc1	aSyn UTR act -159
CC(C)(C)c1ccc(-c2noc(CCC(=O)Nc3cccnc3)n2)cc1	none
CN(C)/C=N/c1nc2ccc3c(c2s1)CCCC3	aSyn UTR act -138.1
CC(=O)c1ccc(NC(=O)Cc2ccsc2)cc1	aSyn UTR act -79
CC(=O)c1sc(N/N=C2\CC3CC2C(C)C3(C)C)nc1C (stereo unspecified)	aSyn UTR act -101
N/C(=N\OC(=O)/C=C/c1ccccc1)c1cccnc1	aSyn UTR act -159
CC(C)c1nc2sc3ccccc3c(=O)c2c(=O)n1Cc1ccccc1	none
NC(=O)CCCn1c(C(=O)c2cc(Cl)c(N)c(Cl)c2)c2ccc([N+](=O)[O-])cc2[n+]1[O-]	none
CCn1c(SCc2nc3ccccc3[nH]2)nnc1-c1cnccn1	aSyn UTR act -90
COC(=O)c1oc2ccc(OC)cc2c1N	aSyn UTR act -76
CN(C)/C=N/c1sc2c(c1C#N)CCCC2	aSyn UTR act -80
Cc1ccc(N(CC(=O)Nc2ccc(-c3nc4ccc(C)cc4s3)cc2)S(C)(=O)=O)cc1	aSyn UTR act -203
Cc1nc(/C(N)=N/OC(=O)c2ccccc2Cl)c(C(F)(F)F)o1	aSyn UTR act -131.1
Cc1ccc(Cn2cccc(NC(=O)c3ccco3)c2=O)cc1	aSyn UTR act -78
O=[N+]([O-])c1ccccc1/C=N/Nc1nccnc1Cl	aSyn UTR act -184
CC(C)c1ccc(-c2nnn(CCC#N)n2)cc1	aSyn UTR act -106.5
Cc1ccnc(SCc2nc3ccccc3s2)n1	aSyn UTR act -181.5
Cc1cc(C(=O)N/N=C/c2c[nH]c3ccccc23)cs1	aSyn UTR act -73.8
CC(=C/c1ccco1)/C=N/N1CCN(c2ccccc2)CC1	aSyn UTR act -175
CCc1nnc(NC(=O)CSc2ccc(-c3ccc(-n4cccn4)cc3)nn2)s1	aSyn UTR act -98
Cc1cccc(-c2nnc3n2N=C(c2ccccc2)CS3)c1	none
Cc1c(C)n(C)c2ccc(C(=O)NCCc3ccco3)cc12	aSyn UTR act -74.4
COc1ccc(NC(=O)c2cc(-c3ccccc3Cl)on2)cc1OC	aSyn UTR act -96
